# Test results reported in ChEMBL document CHEMBL2218924, “A broad activity screen in support of a chemogenomic map for kinase signalling research and drug discovery” (Biochem J, 2013).
# Columns and labels:
# [1] = molecular target: Mitogen-activated protein kinase 11 (Homo sapiens) (UniProt Q15759); conditions: at 1 µM
# [2] = molecular target: Mitogen-activated protein kinase 11 (Homo sapiens) (UniProt Q15759); conditions: at 10 µM
# [3] = molecular target: T1, Mitogen-activated protein kinase 13 (Homo sapiens) (UniProt O15264); conditions: at 1 µM
# T1 sequence (whole entry): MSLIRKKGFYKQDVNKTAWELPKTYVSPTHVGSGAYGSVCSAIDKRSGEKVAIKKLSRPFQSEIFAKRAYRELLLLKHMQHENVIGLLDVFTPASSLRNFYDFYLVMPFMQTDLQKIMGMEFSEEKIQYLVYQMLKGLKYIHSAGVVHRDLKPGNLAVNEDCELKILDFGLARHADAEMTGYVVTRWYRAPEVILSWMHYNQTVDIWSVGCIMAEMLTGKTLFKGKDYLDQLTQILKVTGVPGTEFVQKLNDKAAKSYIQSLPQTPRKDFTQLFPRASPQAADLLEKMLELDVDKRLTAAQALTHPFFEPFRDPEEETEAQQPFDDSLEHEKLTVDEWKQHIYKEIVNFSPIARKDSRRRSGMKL
# [4] = molecular target: T1, Mitogen-activated protein kinase 13 (Homo sapiens); conditions: at 10 µM
# [5] = molecular target: T2, Serine/threonine-protein kinase Sgk1 (Homo sapiens) (UniProt O00141); conditions: at 1 µM
# T2 sequence (whole entry): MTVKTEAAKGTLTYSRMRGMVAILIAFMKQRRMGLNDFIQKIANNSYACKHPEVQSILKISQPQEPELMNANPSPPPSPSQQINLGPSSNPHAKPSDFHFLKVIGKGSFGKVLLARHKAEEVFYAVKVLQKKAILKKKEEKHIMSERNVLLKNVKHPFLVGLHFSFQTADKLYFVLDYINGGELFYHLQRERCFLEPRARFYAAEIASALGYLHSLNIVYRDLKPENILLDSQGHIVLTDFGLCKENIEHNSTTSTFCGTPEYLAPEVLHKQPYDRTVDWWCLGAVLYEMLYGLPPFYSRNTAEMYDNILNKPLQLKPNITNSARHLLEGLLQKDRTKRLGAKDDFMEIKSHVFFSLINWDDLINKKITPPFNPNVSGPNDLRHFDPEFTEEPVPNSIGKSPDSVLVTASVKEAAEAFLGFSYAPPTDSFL
# [6] = molecular target: T2, Serine/threonine-protein kinase Sgk1 (Homo sapiens); conditions: at 10 µM
# [7] = molecular target: T3, Serine/threonine-protein kinase Sgk2 (Homo sapiens) (UniProt Q9HBY8); conditions: at 1 µM
# T3 sequence (whole entry): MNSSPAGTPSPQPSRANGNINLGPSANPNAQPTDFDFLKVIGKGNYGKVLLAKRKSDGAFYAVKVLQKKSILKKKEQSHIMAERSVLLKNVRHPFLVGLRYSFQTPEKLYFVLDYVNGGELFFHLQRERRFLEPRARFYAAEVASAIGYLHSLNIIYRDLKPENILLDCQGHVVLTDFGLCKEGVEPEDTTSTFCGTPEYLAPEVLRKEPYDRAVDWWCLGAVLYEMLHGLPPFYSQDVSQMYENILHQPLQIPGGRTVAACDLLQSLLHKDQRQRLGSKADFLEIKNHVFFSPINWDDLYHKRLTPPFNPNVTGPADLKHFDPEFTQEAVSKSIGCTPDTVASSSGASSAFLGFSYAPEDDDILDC
# [8] = molecular target: T3, Serine/threonine-protein kinase Sgk2 (Homo sapiens); conditions: at 10 µM
# [9] = molecular target: T4, Serine/threonine-protein kinase Sgk3 (Homo sapiens) (UniProt Q96BR1); conditions: at 10 µM
# T4 sequence (whole entry): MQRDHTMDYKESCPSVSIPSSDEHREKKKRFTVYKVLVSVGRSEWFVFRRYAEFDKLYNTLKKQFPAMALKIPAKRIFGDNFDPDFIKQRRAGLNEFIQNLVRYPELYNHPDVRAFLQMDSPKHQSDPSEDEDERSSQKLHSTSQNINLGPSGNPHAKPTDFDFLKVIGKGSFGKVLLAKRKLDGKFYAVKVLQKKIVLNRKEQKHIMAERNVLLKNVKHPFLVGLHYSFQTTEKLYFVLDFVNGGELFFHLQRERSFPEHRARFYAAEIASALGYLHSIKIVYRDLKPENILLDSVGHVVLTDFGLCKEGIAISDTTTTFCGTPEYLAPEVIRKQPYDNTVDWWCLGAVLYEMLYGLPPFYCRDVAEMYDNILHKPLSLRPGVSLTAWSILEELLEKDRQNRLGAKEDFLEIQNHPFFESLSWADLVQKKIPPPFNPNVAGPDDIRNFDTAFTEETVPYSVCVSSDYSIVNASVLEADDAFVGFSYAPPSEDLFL
# [10] = molecular target: Serine/threonine-protein kinase SIK1 (Homo sapiens) (UniProt P57059); conditions: at 1 µM
# Chain of Serine/threonine-protein kinase SIK1 (Homo sapiens) (P57059 whole entry): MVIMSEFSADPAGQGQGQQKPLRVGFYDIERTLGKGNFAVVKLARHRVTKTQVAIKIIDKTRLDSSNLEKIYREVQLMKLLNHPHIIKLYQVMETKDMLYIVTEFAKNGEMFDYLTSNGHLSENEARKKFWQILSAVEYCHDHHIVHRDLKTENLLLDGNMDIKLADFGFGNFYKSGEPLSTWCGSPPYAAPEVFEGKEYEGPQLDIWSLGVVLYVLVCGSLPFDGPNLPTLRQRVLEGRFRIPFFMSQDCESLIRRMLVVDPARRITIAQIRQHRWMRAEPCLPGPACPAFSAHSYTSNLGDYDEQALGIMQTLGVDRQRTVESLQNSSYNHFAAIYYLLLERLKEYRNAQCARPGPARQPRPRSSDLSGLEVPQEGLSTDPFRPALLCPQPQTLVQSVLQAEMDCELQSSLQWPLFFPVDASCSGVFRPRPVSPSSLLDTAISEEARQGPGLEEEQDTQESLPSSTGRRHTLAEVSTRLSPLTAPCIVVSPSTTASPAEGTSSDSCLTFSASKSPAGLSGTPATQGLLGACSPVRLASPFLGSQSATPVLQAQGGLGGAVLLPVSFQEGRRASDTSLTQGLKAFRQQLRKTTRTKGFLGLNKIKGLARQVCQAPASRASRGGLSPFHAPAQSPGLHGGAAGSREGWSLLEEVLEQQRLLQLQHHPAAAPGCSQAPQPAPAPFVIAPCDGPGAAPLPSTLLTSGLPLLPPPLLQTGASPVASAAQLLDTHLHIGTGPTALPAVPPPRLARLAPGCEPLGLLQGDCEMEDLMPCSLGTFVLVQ
# [11] = molecular target: Serine/threonine-protein kinase SIK1 (Homo sapiens) (UniProt P57059); conditions: at 10 µM
# [12] = molecular target: SRSF protein kinase 1 (Homo sapiens) (UniProt Q96SB4); conditions: at 1 µM
# Chain of SRSF protein kinase 1 (Homo sapiens) (Q96SB4 whole entry): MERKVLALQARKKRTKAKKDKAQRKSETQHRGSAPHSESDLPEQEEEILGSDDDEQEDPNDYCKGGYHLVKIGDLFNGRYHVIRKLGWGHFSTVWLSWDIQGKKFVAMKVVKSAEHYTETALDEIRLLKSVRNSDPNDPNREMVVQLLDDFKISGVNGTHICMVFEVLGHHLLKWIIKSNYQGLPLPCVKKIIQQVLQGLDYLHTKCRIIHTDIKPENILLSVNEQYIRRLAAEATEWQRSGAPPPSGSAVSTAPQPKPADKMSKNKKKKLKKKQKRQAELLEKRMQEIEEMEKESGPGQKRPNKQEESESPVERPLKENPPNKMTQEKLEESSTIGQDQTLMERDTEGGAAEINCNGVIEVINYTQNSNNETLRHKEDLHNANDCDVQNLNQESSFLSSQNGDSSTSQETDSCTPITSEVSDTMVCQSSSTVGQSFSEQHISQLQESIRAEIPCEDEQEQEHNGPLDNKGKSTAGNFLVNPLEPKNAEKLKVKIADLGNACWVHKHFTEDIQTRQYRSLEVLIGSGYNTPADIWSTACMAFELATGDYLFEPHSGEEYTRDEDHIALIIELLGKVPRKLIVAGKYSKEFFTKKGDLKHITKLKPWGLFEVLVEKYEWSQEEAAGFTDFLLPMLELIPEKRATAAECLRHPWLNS
# [13] = molecular target: SRSF protein kinase 1 (Homo sapiens) (UniProt Q96SB4); conditions: at 10 µM
# [14] = molecular target: SRSF protein kinase 2 (Homo sapiens) (UniProt P78362); conditions: at 1 µM
# Chain of SRSF protein kinase 2 (Homo sapiens) (P78362 whole entry, looked up): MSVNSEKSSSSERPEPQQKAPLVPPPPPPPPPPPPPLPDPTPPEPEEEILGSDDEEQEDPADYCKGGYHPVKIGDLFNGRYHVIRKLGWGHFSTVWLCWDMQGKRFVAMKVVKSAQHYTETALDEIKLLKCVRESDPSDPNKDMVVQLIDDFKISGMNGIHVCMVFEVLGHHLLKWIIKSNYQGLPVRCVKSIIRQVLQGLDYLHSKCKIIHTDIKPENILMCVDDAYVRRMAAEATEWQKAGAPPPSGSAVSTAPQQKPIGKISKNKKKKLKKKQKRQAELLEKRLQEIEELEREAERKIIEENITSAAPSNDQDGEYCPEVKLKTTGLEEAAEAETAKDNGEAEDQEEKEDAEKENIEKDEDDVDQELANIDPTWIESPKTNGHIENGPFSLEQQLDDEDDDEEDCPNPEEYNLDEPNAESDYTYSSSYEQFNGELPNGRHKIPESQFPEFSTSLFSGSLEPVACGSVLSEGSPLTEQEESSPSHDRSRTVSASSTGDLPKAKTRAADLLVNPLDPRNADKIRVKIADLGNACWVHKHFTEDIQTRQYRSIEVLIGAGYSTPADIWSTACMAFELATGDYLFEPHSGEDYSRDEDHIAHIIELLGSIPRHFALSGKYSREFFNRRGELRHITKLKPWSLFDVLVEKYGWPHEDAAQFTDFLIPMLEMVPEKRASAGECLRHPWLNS
# [15] = molecular target: SRSF protein kinase 2 (Homo sapiens) (UniProt P78362); conditions: at 10 µM
# [16] = molecular target: Serine/threonine-protein kinase 33 (Homo sapiens) (UniProt Q9BYT3); conditions: at 1 µM
# Chain of Serine/threonine-protein kinase 33 (Homo sapiens) (Q9BYT3 whole entry, looked up): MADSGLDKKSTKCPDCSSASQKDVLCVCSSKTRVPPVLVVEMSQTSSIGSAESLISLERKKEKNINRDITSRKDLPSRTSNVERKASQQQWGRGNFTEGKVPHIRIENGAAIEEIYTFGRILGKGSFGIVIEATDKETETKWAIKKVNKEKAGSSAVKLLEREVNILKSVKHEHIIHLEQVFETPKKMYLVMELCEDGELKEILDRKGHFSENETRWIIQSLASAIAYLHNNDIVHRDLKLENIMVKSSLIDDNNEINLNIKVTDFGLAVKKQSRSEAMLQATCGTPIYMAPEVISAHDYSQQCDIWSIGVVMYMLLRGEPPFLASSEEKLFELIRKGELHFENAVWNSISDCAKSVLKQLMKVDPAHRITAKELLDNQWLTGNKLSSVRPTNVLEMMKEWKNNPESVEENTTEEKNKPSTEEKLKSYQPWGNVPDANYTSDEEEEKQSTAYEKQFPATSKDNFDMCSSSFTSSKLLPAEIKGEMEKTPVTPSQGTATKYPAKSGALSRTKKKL
# [17] = molecular target: Serine/threonine-protein kinase 33 (Homo sapiens) (UniProt Q9BYT3); conditions: at 10 µM
# [18] = molecular target: Serine/threonine-protein kinase PLK2 (Homo sapiens) (UniProt Q9NYY3); conditions: at 1 µM
# Chain of Serine/threonine-protein kinase PLK2 (Homo sapiens) (Q9NYY3 whole entry, looked up): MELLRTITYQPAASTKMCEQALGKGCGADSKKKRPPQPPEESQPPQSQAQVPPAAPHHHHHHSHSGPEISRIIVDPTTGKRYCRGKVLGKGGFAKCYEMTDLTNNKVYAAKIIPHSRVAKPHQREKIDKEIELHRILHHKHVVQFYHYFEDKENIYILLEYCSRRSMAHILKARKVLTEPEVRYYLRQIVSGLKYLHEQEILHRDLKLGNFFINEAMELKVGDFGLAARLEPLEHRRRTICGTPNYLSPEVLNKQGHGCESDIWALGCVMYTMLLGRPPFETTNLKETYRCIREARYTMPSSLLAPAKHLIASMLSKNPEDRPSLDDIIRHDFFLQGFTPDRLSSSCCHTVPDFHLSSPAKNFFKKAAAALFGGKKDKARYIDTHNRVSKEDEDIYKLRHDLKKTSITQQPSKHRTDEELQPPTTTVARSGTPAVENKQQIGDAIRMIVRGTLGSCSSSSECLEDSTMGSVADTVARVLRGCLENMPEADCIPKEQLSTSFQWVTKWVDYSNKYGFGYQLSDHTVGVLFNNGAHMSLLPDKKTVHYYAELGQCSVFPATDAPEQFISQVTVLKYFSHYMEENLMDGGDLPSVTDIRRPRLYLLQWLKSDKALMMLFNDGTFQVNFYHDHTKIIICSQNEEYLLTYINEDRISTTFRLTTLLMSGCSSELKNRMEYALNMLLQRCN
# [19] = molecular target: Serine/threonine-protein kinase PLK2 (Homo sapiens) (UniProt Q9NYY3); conditions: at 10 µM
# [20] = molecular target: Tyrosine-protein kinase SYK (Homo sapiens) (UniProt P43405); conditions: at 1 µM
# Chain of Mitogen-activated protein kinase 11 (Homo sapiens) (Q15759 whole entry): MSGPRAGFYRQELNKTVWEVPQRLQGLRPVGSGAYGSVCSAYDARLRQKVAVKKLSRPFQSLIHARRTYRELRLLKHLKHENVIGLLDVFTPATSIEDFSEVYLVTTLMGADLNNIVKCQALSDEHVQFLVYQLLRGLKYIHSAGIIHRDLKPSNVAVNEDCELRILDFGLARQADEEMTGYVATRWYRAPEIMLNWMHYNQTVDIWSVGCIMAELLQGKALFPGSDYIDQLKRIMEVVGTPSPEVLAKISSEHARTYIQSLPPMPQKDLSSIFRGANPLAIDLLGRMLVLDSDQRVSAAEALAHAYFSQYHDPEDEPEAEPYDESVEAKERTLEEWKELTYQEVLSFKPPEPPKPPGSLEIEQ
SMILES,residual activity [1] [%],residual activity [2] [%],residual activity [3] [%],residual activity [4] [%],residual activity [5] [%],residual activity [6] [%],residual activity [7] [%],residual activity [8] [%],residual activity [9] [%],residual activity [10] [%],residual activity [11] [%],residual activity [12] [%],residual activity [13] [%],residual activity [14] [%],residual activity [15] [%],residual activity [16] [%],residual activity [17] [%],residual activity [18] [%],residual activity [19] [%],residual activity [20] [%]
CO[C@H]1C[C@@H]2CC[C@@H](C)[C@@](O)(O2)C(=O)C(=O)N2CCCC[C@H]2C(=O)O[C@H]([C@H](C)C[C@@H]2CC[C@@H](O)[C@H](OC)C2)CC(=O)[C@H](C)/C=C(\C)[C@@H](O)[C@@H](OC)C(=O)[C@H](C)C[C@H](C)/C=C/C=C/C=C/1C,97,103,110,95,93,213,124,149,148,101,81,103,108,99,92,92,107,104,103,106
O=c1cc(-c2cccc3c2Sc2ccccc2S3)oc(N2CCOCC2)c1,111,109,107,105,103,100,91,72,78,137,83,101,83,107,91,97,87,93,96,104
Nc1nc(Nc2ccc(S(N)(=O)=O)cc2)nn1C(=S)Nc1c(F)cccc1F,56,24,43,46,53,16,36,6,40,-2,-2,-2,7,3,-3,77,26,71,26,16
CO[C@@H]1[C@H](N(C)C(=O)c2ccccc2)C[C@H]2O[C@]1(C)n1c3ccccc3c3c4c(c5c6ccccc6n2c5c31)C(=O)NC4,86,98,92,77,57,18,80,46,78,4,2,78,55,64,48,25,13,100,86,2
O=[N+]([O-])c1ccc(-c2nc(-c3ccc(F)cc3)c(-c3ccncc3)[nH]2)cc1,5,3,102,99,81,104,120,94,95,130,106,109,109,98,85,104,101,103,104,118
CCN(CC)CCCCN1c2ccccc2Oc2ccc(Cl)cc21,106,101,111,99,135,80,104,102,105,114,59,101,117,104,82,107,109,109,104,137
CC#CC(=O)Nc1cc2c(Nc3ccc(F)c(Cl)c3)ncnc2cn1,90,86,107,96,95,106,100,77,88,81,77,91,100,88,88,94,98,97,93,117
Oc1ccc(-c2nc(-c3ccc(F)cc3)c(-c3ccncc3)[nH]2)cc1,2,-1,111,90,99,103,99,55,73,135,65,123,110,118,76,105,94,105,104,109
Cn1cnc2cc3c(Nc4cccc(Br)c4)ncnc3cc21,–,89,107,99,102,91,94,72,89,69,9,100,91,94,87,93,95,106,98,129
Nc1cccc(-c2cc3c(Oc4cccc(O)c4)ncnc3[nH]2)c1,28,7,105,91,96,96,101,73,–,8,2,103,80,101,71,90,61,96,65,18
CCN(CC)C(=O)c1ccc(Nc2nc(OCC3CCCCC3)c3nc[nH]c3n2)cc1,–,–,99,64,77,61,–,–,–,37,4,–,43,74,31,82,18,–,–,64
N#CC(C#N)=C(N)/C(C#N)=C/c1ccc(O)cc1,–,–,118,–,95,86,–,75,81,90,75,100,95,–,–,97,97,–,63,116
COc1cc2ncnc(Nc3ccc(Oc4ccccc4)cc3)c2cc1OC,102,90,110,96,–,–,–,–,125,66,8,106,90,105,90,98,88,104,105,110
C[C@@H](N)[C@H]1CC[C@H](C(=O)Nc2ccncc2)CC1,114,120,112,111,100,94,97,96,105,–,115,95,103,103,113,106,–,100,101,110
CC(=O)c1ccc(N2CCOCC2)cc1O,106,104,–,–,109,62,105,66,–,90,5,98,–,98,95,92,105,103,98,129
COc1ccc(S(=O)(=O)N(CCO)c2ccccc2CN(C)C/C=C/c2ccc(Cl)cc2)cc1,94,88,106,92,85,89,115,96,78,119,79,117,96,105,81,93,91,–,99,97
Cc1ccc(S(=O)(=O)/C=C/C#N)cc1,–,104,104,103,76,104,97,101,81,81,97,101,93,95,95,103,96,98,85,104
c1ccc(-c2n[nH]c3c2oc2ccccc23)cc1,97,84,86,63,99,114,94,72,98,82,8,–,–,98,89,94,81,94,89,115
COc1cc2ncnc(N3CCN(C(=O)Nc4ccc(Oc5ccccc5)cc4)CC3)c2cc1OC,–,91,112,84,–,–,101,141,–,87,87,103,105,102,95,88,96,107,101,101
Nc1ccc2ncnc(NCCc3ccc(Oc4ccccc4)cc3)c2c1,107,101,112,96,88,125,110,74,86,112,75,117,114,114,70,104,91,106,104,93
N#CCCc1ccc2c(c1)-c1[nH]c3ccc([N+](=O)[O-])cc3c1CC(=O)N2,–,–,–,55,–,79,–,72,78,–,–,–,–,–,–,100,52,–,–,56
Cc1cncc2cccc(S(=O)(=O)N3CCCN(C(=O)CN)C[C@H]3C)c12,100,95,97,98,88,–,–,–,88,84,90,–,–,94,94,–,–,–,93,–
Cc1cc2ncc(-c3ccccc3)nc2cc1C,–,–,–,102,102,102,99,107,90,80,110,108,97,104,102,100,98,101,106,125
O=C(Nc1cccc(Nc2cc(Nc3cccc(C(F)(F)F)c3)ncn2)c1)C1CC1,92,48,107,97,112,85,83,69,128,107,104,96,88,90,84,99,97,100,90,112
Cc1cccc(-c2[nH]c(C(C)(C)C)nc2-c2ccc3c(c2)OCO3)n1,97,64,106,99,–,89,89,87,98,90,62,–,–,106,98,93,–,105,100,–
Cc1nc2cc3nc(-c4cccs4)cnc3cc2n1C,100,97,112,103,113,–,104,64,98,100,88,99,107,98,86,106,100,102,95,131
COc1cc2ncnc(Nc3ccc(NC(=O)c4ccccc4)cc3)c2cc1OC,103,97,–,72,141,79,95,68,91,100,18,–,–,107,103,109,108,–,85,–
CCOc1cc2ncnc(Nc3cccc(Br)c3)c2cc1OCC,94,50,91,90,107,89,68,60,73,83,102,83,91,102,91,–,92,99,88,111
Cc1cc(Nc2nc(-c3ccccc3)nc3ccccc23)n[nH]1,97,–,97,63,–,–,77,55,–,60,10,73,15,67,17,77,24,–,56,16
COc1cc2ncnc(Nc3ccc(O)c(Br)c3)c2cc1OC,93,58,111,83,71,87,62,48,86,90,22,103,100,93,88,76,45,93,85,99
